High-throughput results from PubChem.
A selection: hits, their analogues and other compounds. The true share with any hit is near 3%.
p53null 32C tox: qHTS Screen for Compounds that Selectively Target Cancer Cells with p53 Mutations: Cytotoxicity of p53 Null Cells at the Permissive Temperature. H1299-neo p53 null cells, ATP luminescence, 24 h, 32C. Potency, µM (highest dose often 46.1 µM), without a hit: at the highest dose activity change, negative = cytotoxicity, hits mostly cytotoxic. actives 0.62% (n = 55,000). AID 903, 2007;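 note: potency is the fitted concentration of half-maximal effect; 0% = DMSO only and -100% = full killing by 100 µM tamoxifen; nearly all actives have a fitted effect of over 55% in size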
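H1299-neo (p53 null) cells, 600/well, treated 24 h at 32C with compound up to 46 uM; ATPlite luminescence viability, normalized to DMSO and 100 uM tamoxifen; AC50 by Hill fit.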
S16 F2sN tox: Cell viability qHTS assay in S16 Pmp22-F2sN cells | AID 1508642, 2021 | actives 0.48% (n = 43,000) | S16 Pmp22-F2sN Schwann cells viability, CellTiter-Glo, 24 h | Potency, µM (top dose mostly 57.5 µM), inactives show at the top dose activity change, negative = cytotoxicity, actives largely listed as cytotoxic; note: potency is the fitted concentration of half-maximal effect; % is set by controls: 0 for no effect and ±100 for the full control effect; nearly all actives have a fitted effect of over 65% in size
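Rat S16 Schwann reporter line, 24 h treatment with library compounds delivered at 23 nL per well. Cell viability by CellTiter-Glo luminescence.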
pS6 MEF inh: Acumen qHTS Assay for Inhibitors of the mTORC1 Signaling Pathway in MEF (Tsc2-/-, p53-/-) Cells: Sytravon. Tsc2-/- p53-/- MEF, phospho-rpS6 immunofluorescence/PI, 24 h. Potency, µM (doses to about 38.3 µM), for the others: at the highest dose activity change, negative = inhibition, most hits filed as inhibitors. actives 0.78% (n = 44,000). AID 493208, 2011;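 note: potency is the fitted concentration of half-maximal effect; plate controls were DMSO for no effect and rapamycin for full effect; nearly all actives have a fitted effect of over 50% in size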
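Immunofluorescence of rpS6 phosphorylation in Tsc2-/-, p53-/- MEFs after 24 h compound exposure, normalized to propidium iodide signal. Activity is expressed as % positive cells, thresholded with 7.5 nM rapamycin.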
GALC G270D up: A Novel Cell-Based Assay to Identify Small Molecules for B -Galactocerebrosidase; 145M-Twi-hGALC-G270D cells (Twitcher mouse brain line with human GALC G270D), HMU-beta-Gal fluorescence, 48 h; Potency, µM (series often up to 57.5 µM), hits mostly activators; actives 0.1% (n = 45,000); note: potency is the fitted concentration of half-maximal effect; 0% is about no effect; nearly all actives have a fitted effect of over 65% in size
Target sequence (P54803 whole entry G286D): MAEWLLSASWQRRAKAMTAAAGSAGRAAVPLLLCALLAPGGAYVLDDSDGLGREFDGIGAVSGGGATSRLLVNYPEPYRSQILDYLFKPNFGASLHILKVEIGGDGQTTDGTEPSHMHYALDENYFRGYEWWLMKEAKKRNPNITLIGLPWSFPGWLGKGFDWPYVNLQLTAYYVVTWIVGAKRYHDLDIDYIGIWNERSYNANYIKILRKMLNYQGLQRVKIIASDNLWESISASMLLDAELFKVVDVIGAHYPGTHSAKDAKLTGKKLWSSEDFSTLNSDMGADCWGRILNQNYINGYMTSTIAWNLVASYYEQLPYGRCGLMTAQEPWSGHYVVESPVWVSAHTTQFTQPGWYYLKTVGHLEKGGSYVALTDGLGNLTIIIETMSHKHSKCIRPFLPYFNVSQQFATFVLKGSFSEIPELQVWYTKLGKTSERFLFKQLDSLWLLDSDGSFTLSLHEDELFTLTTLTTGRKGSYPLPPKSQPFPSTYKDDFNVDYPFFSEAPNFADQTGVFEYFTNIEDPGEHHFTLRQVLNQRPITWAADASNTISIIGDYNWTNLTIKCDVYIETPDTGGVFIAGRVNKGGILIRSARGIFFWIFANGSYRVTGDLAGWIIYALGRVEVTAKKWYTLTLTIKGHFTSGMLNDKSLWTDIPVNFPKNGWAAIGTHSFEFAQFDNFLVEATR
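Fluorescence readout: HMU-β-gal cleavage by mutant GALC (0.1 mM final, citrate/phosphate pH 5.2 with 1 mg/mL taurocholate), stopped with carbonate/bicarbonate plus Triton X-100. Cells: murine Twitcher 145M-Twi expressing human G270D GALC; qHTS for activators.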
PMP22 txn: Cell-based coincidence reporter assay to measure PMP22 gene transcription in S16 Pmp22-F2sN cells - Primary screen | Potency, µM (doses to about 57.5 µM), for the others: at the highest dose activity change, negative = inhibition, hits mostly inhibitors | S16 Pmp22-F2sN Schwann cells (luciferase reporters placed in the Pmp22 gene), FLuc/NLuc coincidence luminescence, 24 h | actives 2% (n = 43,000); active = clear falling dose curves in both reporters; inconclusive = both reporters move, but less clearly or upward; inactive = either reporter flat; the % is the NLuc reporter signal; note: potency is the fitted concentration of half-maximal effect; % is set by controls: 0 for no effect and ±100 for the full control effect
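Transcriptional readout in edited S16(c9) cells: two luciferases reported from the Pmp22 locus, measured in turn after 24 h compound incubation.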
p53null 39C kill: qHTS Screen for Compounds that Selectively Target Cancer Cells with p53 Mutations: Cytotoxicity of p53 Null Cells at the Nonpermissive Temperature; H1299 p53-null (neo) cells, 39C, ATPlite viability, 24 h; Potency, µM (highest dose often 46.1 µM), for inactives: at the highest dose activity, negative = cell killing, hits mostly cytotoxic; actives 0.97% (n = 55,000);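 note: potency is the fitted concentration of half-maximal effect; 0% = DMSO only and -100% = full killing by 100 µM tamoxifen; nearly all actives have a fitted effect of over 50% in size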
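H1299 lung cancer cells, p53-null (H1299-neo) or expressing p53 A138V (H1299-p53A138V), were plated overnight at 37C, then exposed to compounds at up to 46 uM for 24 hr at 39C. Viability was read by ATP-based luminescence.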
NLuc saturating: Biochemical NLuc saturation counterscreen for small molecule modulators of PMP22 gene expression - Nano-Glo assay. shares compounds with PMP22 txn. Secreted NLuc enzyme (filtered S16 cell medium), Nano-Glo luminescence. Potency, µM (highest dose often 57.5 µM), inactives show top-dose activity change, negative = inhibition, hits mostly inhibitors. actives 4% (n = 690); note: potency is the fitted concentration of half-maximal effect; % is set by controls: 0 for no effect and ±100 for the full control effect
NLuc Km ctr: Biochemical coelenterazine-based NLuc counterscreen for small molecule modulators of PMP22 gene expression - Km assay | AID 1508639, 2021 | actives 5% (n = 690) | Potency, µM (highest dose often 57.5 µM), without a hit: at the top dose activity change, negative = inhibition, hits mostly inhibitors | shares compounds with PMP22 txn | secreted NLuc enzyme, coelenterazine luminescence, Km conditions; note: potency is the fitted concentration of half-maximal effect; % is set by controls: 0 for no effect and ±100 for the full control effect
FLuc ctr PMP22: Biochemical FLuc counterscreen for small molecule modulators of PMP22 gene expression. shares compounds with PMP22 txn. purified P. pyralis FLuc, luminescence, 10 min. Potency, µM (series often up to 57.5 µM), for inactives: at the highest dose activity, negative = inhibition, most hits filed as inhibitors. 690 tested, under 10 active. AID 1508640, 2021; note: % of control where 0% means no effect
S16 F2sN tox cnf: Cell viability qHTS assay in S16 Pmp22-F2sN cells - Confirmatory screen | shares compounds with PMP22 txn | actives 7% (n = 690) | S16 Schwann cells viability, CellTiter-Glo ATP luminescence, 24 h | AID 1508641, 2021 | Potency, µM (titrated, usually from 57.5 µM), for inactives: at the top dose activity change, negative = viability loss, usual class: cytotoxic; note: potency is the fitted concentration of half-maximal effect; % is set by controls: 0 for no effect and ±100 for the full control effect
PMP22 txn cnf: Cell-based coincidence reporter assay to measure PMP22 gene transcription in S16 Pmp22-F2sN cells - Confirmatory screen; shares compounds with PMP22 txn; S16 Schwann cells Pmp22-F2sN, dual luciferase, 24 h; Potency, µM (top dose mostly 57.5 µM), for inactives: at the top dose activity change, negative = inhibition, hits mostly inhibitors; actives 22% (n = 690); active = clear falling dose curves in both reporters; inconclusive = both reporters move, but less clearly or upward; inactive = either reporter flat; the % is the FLuc reporter signal; note: potency is the fitted concentration of half-maximal effect
PMP22 HiBiT cnf: Cell-based HiBiT reporter assay to measure PMP22 protein expression in S16 Pmp22-HiBiT cells - Confirmatory screen | shares compounds with PMP22 txn | S16 Schwann cells Pmp22-HiBiT, luminescence, 48 h | Potency, µM (series often up to 27.9 µM), inactives show at the highest dose activity change, negative = inhibition, actives largely listed as inhibitors | 95 tested, under 10 active | AID 1508647, 2021
Active calls of the source: *; i = inactive; ? = inconclusive; nt = no result given. Unless noted, calls come from the whole dose curve; as a rule, active = well fitted curve in the direction sought with a large enough effect; inconclusive = small, poorly fitted or top-dose-only effect, or another doubt; inactive = no such curve, though single readings can be large; an effect the other way counts as inactive or inconclusive.

SMILES | p53null 32C tox | S16 F2sN tox | pS6 MEF inh | GALC G270D up | PMP22 txn | p53null 39C kill | NLuc saturating | NLuc Km ctr | FLuc ctr PMP22 | S16 F2sN tox cnf | PMP22 txn cnf | others
COc1ccc2nc(NC(=O)c3nc(S(=O)(=O)Cc4cccc(C)c4)ncc3Cl)sc2c1 | -27% | 10µM* | 6.6µM* | i | 6.2µM* | ? | nt | nt | nt | nt | nt
CCOc1ccc2nc(NC(=O)c3cccn(Cc4ccc(C)cc4)c3=O)sc2c1 | -4% | 11% | -5% | i | -23% | 26% | nt | nt | nt | nt | nt
CCOC(=O)c1ccc(NC(=O)c2sc3nc4c(cc3c2N)N2CCC4CC2)cc1 | -5% | 1% | 6% | 14µM* | ? | -8% | nt | nt | nt | nt | nt
COc1ccc(N2CCN(c3ncnc4c3nc3n4CCCCC3)CC2)cc1 | -11% | -18% | 3% | i | ? | -1% | nt | nt | nt | nt | nt
CCCC1=Nc2cc(C(=O)NCCc3ccc(OCC)cc3)ccc2Sc2ccccc21 | 38% | -21% | -23% | i | ? | 16% | nt | nt | nt | nt | nt
